Laboratory results from the supplement of paper PMC6288085.
Counter-ions that a name gives are not always drawn. ± gives the uncertainty stated by the source.

System: Caenorhabditis elegans N2
Experiment: food intake (mean delta OD600 / animal over 72 h) with 50 uM loxapine co-treatment (OD600 units per animal); higher = more food eaten (less suppression of loxapine-induced hyperphagia)
Conditions: first compound 33 µM, loxapine concentration 50 µM
Procedure: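 C. elegans N2 adults (FUDR-sterilised, day 1) in 96-well plates fed gamma-irradiated bacteria. Each library drug (MedChemExpress FDA-approved library) at 33 uM was combined with loxapine at 50 uM. Food intake was measured as bacterial clearance: the change in OD600 from day 1 to 72 h, normalised per animal (mean over 14-21 wells of about 10-12 worms). Drugs flagged for bacterial lysis or sickness were excluded by the authors.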

| SMILES | food intake |
| --- | --- |
| CCCCCCCCCCC(=O)O[C@H]1CC[C@H]2[C@@H]3CCC4=CC(=O)CC[C@]4(C)[C@H]3CC[C@]12C [testosterone (undecanoate)] + CN1CCN(C2=Nc3ccccc3Oc3ccc(Cl)cc32)CC1 [loxapine] | 0.0238 ± 0.0023 |
| CCC1(c2cccc(O)c2)CCCCN(C)C1 (configuration not stated) [meptazinol (hydrochloride)] + CN1CCN(C2=Nc3ccccc3Oc3ccc(Cl)cc32)CC1 [loxapine] | 0.0231 ± 0.0039 |
| COc1cc2c(cc1OC)C1CC(=O)C(CC(C)C)CN1CC2 (configuration not stated) [tetrabenazine] + CN1CCN(C2=Nc3ccccc3Oc3ccc(Cl)cc32)CC1 [loxapine] | 0.0274 ± 0.017 |
| O=C(N/N=C/c1ccc([N+](=O)[O-])o1)c1cc([N+](=O)[O-])cc([N+](=O)[O-])c1O [nifursol] + CN1CCN(C2=Nc3ccccc3Oc3ccc(Cl)cc32)CC1 [loxapine] | 0.0249 ± 0.0032 |
| C=CCN1CC[C@]23c4c5ccc(O)c4O[C@H]2C(=O)CC[C@@]3(O)[C@H]1C5 [naloxone (hydrochloride)] + CN1CCN(C2=Nc3ccccc3Oc3ccc(Cl)cc32)CC1 [loxapine] | 0.0254 ± 0.0053 |
| C[N+](C)(C)CCCCCCCCCC[N+](C)(C)C [decamethonium (bromide)] + CN1CCN(C2=Nc3ccccc3Oc3ccc(Cl)cc32)CC1 [loxapine] | 0.0222 ± 0.0054 |
| Oc1cccc2cccnc12 [8-hydroxyquinoline] + CN1CCN(C2=Nc3ccccc3Oc3ccc(Cl)cc32)CC1 [loxapine] | 0.0224 ± 0.0032 |
| CN1[C@@H]2CC(O)C[C@H]1[C@@H]1O[C@@H]12 (some centres not stated) [scopine (hydrochloride)] + CN1CCN(C2=Nc3ccccc3Oc3ccc(Cl)cc32)CC1 [loxapine] | 0.00616 ± 0.012 |
| Cc1ccc(O)cc1.Cc1cccc(O)c1.Cc1ccccc1O [cresol] + CN1CCN(C2=Nc3ccccc3Oc3ccc(Cl)cc32)CC1 [loxapine] | 0.0212 ± 0.0037 |
| C[C@]12CCC(=O)C(O)=C1CC[C@@H]1[C@@H]2CC[C@]2(C)C(=O)CC[C@@H]12 [formestane] + CN1CCN(C2=Nc3ccccc3Oc3ccc(Cl)cc32)CC1 [loxapine] | 0.0217 ± 0.0021 |
| O=[N+]([O-])C(Br)(CO)CO [bronopol] + CN1CCN(C2=Nc3ccccc3Oc3ccc(Cl)cc32)CC1 [loxapine] | 0.0259 ± 0.0077 |
| COc1ccc(CN2CCNCC2)c(OC)c1OC [trimetazidine (dihydrochloride)] + CN1CCN(C2=Nc3ccccc3Oc3ccc(Cl)cc32)CC1 [loxapine] | 0.0224 ± 0.003 |
